Activity calls are given as the source filed them.
How the values were obtained:
[1] = binders of probe aFSTL3 on microarray, primary screen, stem cell growth factor project, biochemical, small-molecule microarray, fluorescence 635/667 (AID 1064); settings: higher = more signal;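 note: measures binding of the biotinylated anti-FSTL3 antibody to printed compounds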
[2] = binders from COS7 lysate, DM2A8 probe, primary screen, torsin A project, cell lysate, small-molecule microarray, fluorescence 635/667 (AID 1065); settings: higher = more signal, COS7 lysate expressing mutant human TOR1A
[3] = binders of probe aFGF2 on microarray, primary screen, stem cell growth factor project, biochemical, small-molecule microarray, fluorescence 635/667 (AID 1067); settings: higher = more signal;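 note: measures binding of biotinylated aFGF2 protein to printed compounds on slides; z-score merges feature fluorescence and signal-to-noise across triplicate slides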
[4] = binders of probe aFGF10 on microarray, primary screen, stem cell growth factor project, biochemical, small-molecule microarray, fluorescence 635/667 (AID 1071); settings: higher = more signal;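 note: score merges 667 nm spot intensity and signal to noise from triplicate slides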
[5] = molecular target: Neurogenic locus notch homolog protein 2 (Homo sapiens) (UniProt Q04721); test: Notch2 binders on small-molecule microarrays, primary screen, biochemical, small-molecule microarray, 635 nm fluorescence, stem cell growth factors (AID 1073); settings: Notch2 binding, higher = more signal
[6] = molecular target: Pro-neuregulin-1, membrane-bound isoform (Homo sapiens) (UniProt Q02297); test: NRG1 binders on small-molecule microarrays, primary screen, psychiatric disease protein project, biochemical, small-molecule microarray, fluorescence 635/667 (AID 1075); settings: NRG1 binding, 635 nm fluorescence, higher = more signal;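 note: score combines 667 nm spot fluorescence with signal to noise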
Sequence of Pro-neuregulin-1, membrane-bound isoform (Homo sapiens) (Q02297 whole entry, looked up, the tested form may be a part, canonical isoform): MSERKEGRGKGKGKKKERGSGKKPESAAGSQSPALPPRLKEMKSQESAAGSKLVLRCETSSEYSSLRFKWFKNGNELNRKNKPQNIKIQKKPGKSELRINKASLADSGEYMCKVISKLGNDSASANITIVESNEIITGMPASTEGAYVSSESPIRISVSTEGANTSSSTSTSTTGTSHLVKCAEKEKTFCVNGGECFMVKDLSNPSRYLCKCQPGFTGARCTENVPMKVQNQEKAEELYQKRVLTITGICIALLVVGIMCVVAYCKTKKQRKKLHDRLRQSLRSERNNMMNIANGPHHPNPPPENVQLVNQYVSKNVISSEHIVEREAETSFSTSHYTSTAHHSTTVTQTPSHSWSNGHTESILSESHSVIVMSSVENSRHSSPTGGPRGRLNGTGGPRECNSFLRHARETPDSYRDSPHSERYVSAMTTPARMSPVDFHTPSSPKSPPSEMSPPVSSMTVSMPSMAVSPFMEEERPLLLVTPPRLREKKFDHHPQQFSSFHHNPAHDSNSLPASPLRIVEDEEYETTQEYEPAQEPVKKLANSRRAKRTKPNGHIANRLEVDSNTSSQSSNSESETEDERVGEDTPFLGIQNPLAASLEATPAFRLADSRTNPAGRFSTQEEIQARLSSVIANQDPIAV

[7] = system: Neuregulin-1 EGF-like domain; test: binders of neuregulin-1 EGF-like domain, primary screen, biochemical, small-molecule microarray, 635 nm fluorescence (AID 1081); settings: small-molecule microarray binding, higher = more signal;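 note: binding of the protein to compounds printed on small-molecule microarray slides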
[8] = FRG1 promoter luciferase signal modulators, primary screen, FRG1 inhibition for FSHD, cell-based, C2C12 myotubes, firefly/Renilla luciferase, luminescence (AID 1084); settings: higher = more signal, called active from +8 up or from −8 down
[9] = binders of probe aFST on microarray, primary screen, stem cell growth factor project, biochemical, small-molecule microarray, fluorescence 635/667 (AID 1086); settings: higher = more signal;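 note: score merges 667 nm fluorescence with signal-to-noise of each printed compound spot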
[10] = binders of probe aHhip on microarray, primary screen, stem cell growth factor project, biochemical, small-molecule microarray, fluorescence 635/667 (AID 1087); settings: higher = more signal;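 note: score merges spot fluorescence at 667nm with spot signal to noise ratio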
[11] = system: PRMT1 (protein arginine N-methyltransferase 1); test: PRMT1 binders on small-molecule microarrays, primary screen, biochemical, small-molecule microarray, 635 nm fluorescence (AID 1088); settings: small-molecule microarray binding, higher = more signal;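 note: binding of Prmt1 protein to compounds spotted on small-molecule microarray slides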
[12] = yeast growth modulation, basal conditions, primary screen, YJM789 clinical isolate, OD600, 24 h (AID 1089);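 note: growth of clinical yeast isolate S. cerevisiae YJM 789 seeded 1000 cells per well; test concentration not given here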; settings: S. cerevisiae YJM789 growth, higher = more signal, called active from +8 up or from −8 down
[13] = fission yeast growth modulation, primary screen, strain 972, OD600, 24 h, no modulator (AID 1090);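 note: basal condition with compound alone and no growth modifier present; test concentration not given here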; settings: S. pombe 972 growth, higher = more signal, called active from +8 up or from −8 down
[14] = S. cerevisiae growth modulation with rapamycin, primary screen, strain BY4716, OD600, 96 h (AID 1091); settings: higher = more signal, called active from +8 up or from −8 down; note: test concentration not given here
[15] = molecular target: Torsin-1A-interacting protein 2 (Homo sapiens) (UniProt Q8NFQ8); test: LULL1 binders on small-molecule microarray, primary screen, cell lysate, human LULL1 lysate, 635/667 nm fluorescence (AID 1092); settings: hLULL1 lysate binding, 635 nm fluorescence, higher = more signal;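 note: probe is lysate of COS7 cells overexpressing human LULL1; score merges per-feature 667 nm fluorescence with signal-to-noise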
Sequence of Torsin-1A-interacting protein 2 (Homo sapiens) (Q8NFQ8 whole entry, looked up): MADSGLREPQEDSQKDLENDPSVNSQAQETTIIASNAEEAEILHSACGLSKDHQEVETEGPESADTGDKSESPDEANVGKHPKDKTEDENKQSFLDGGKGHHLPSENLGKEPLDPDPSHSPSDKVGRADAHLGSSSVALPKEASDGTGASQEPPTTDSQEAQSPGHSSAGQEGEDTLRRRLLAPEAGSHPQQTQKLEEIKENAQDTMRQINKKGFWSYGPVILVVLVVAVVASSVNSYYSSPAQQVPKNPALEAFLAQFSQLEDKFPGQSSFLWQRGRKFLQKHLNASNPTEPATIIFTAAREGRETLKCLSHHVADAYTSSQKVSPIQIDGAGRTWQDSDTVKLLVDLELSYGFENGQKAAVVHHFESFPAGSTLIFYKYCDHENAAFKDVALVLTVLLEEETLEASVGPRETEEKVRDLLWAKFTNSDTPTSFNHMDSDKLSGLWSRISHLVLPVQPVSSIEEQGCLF

[16] = E. coli growth modulation, two-sided OD650, primary screen, E. coli filamentation project, strain DRC41, 24 h (AID 1093); settings: OD650, 24 h, higher = more signal, called active from +8 up or from −8 down;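 note: MC1000 strain lacking acrAB efflux and sulA so SOS filamentation is blocked; test concentration not given here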
[17] = small-molecule microarray binders of probe aLefty2, primary screen, biochemical, biotinylated probe, 635/667 nm fluorescence (AID 1094); settings: higher = more signal;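 note: score merges spot fluorescence near 667 nm with spot signal-to-noise ratio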
[18] = system: Noggin (protein binding on small-molecule microarray); test: Noggin binders on small-molecule microarray, primary screen, biochemical, 635/667 nm fluorescence (AID 1095); settings: 635 nm fluorescence, higher = more signal;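 note: score merges 667 nm feature fluorescence with signal to noise over triplicate slides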
[19] = molecular target: Neurogenic locus notch homolog protein 3 (Homo sapiens) (UniProt Q9UM47); test: NOTCH3 binders on small-molecule microarray, primary screen, biochemical, 635/667 nm fluorescence (AID 1096); settings: NOTCH3 binding, 635 nm fluorescence, higher = more signal
Sequence of Neurogenic locus notch homolog protein 3 (Homo sapiens) (Q9UM47 whole entry, looked up): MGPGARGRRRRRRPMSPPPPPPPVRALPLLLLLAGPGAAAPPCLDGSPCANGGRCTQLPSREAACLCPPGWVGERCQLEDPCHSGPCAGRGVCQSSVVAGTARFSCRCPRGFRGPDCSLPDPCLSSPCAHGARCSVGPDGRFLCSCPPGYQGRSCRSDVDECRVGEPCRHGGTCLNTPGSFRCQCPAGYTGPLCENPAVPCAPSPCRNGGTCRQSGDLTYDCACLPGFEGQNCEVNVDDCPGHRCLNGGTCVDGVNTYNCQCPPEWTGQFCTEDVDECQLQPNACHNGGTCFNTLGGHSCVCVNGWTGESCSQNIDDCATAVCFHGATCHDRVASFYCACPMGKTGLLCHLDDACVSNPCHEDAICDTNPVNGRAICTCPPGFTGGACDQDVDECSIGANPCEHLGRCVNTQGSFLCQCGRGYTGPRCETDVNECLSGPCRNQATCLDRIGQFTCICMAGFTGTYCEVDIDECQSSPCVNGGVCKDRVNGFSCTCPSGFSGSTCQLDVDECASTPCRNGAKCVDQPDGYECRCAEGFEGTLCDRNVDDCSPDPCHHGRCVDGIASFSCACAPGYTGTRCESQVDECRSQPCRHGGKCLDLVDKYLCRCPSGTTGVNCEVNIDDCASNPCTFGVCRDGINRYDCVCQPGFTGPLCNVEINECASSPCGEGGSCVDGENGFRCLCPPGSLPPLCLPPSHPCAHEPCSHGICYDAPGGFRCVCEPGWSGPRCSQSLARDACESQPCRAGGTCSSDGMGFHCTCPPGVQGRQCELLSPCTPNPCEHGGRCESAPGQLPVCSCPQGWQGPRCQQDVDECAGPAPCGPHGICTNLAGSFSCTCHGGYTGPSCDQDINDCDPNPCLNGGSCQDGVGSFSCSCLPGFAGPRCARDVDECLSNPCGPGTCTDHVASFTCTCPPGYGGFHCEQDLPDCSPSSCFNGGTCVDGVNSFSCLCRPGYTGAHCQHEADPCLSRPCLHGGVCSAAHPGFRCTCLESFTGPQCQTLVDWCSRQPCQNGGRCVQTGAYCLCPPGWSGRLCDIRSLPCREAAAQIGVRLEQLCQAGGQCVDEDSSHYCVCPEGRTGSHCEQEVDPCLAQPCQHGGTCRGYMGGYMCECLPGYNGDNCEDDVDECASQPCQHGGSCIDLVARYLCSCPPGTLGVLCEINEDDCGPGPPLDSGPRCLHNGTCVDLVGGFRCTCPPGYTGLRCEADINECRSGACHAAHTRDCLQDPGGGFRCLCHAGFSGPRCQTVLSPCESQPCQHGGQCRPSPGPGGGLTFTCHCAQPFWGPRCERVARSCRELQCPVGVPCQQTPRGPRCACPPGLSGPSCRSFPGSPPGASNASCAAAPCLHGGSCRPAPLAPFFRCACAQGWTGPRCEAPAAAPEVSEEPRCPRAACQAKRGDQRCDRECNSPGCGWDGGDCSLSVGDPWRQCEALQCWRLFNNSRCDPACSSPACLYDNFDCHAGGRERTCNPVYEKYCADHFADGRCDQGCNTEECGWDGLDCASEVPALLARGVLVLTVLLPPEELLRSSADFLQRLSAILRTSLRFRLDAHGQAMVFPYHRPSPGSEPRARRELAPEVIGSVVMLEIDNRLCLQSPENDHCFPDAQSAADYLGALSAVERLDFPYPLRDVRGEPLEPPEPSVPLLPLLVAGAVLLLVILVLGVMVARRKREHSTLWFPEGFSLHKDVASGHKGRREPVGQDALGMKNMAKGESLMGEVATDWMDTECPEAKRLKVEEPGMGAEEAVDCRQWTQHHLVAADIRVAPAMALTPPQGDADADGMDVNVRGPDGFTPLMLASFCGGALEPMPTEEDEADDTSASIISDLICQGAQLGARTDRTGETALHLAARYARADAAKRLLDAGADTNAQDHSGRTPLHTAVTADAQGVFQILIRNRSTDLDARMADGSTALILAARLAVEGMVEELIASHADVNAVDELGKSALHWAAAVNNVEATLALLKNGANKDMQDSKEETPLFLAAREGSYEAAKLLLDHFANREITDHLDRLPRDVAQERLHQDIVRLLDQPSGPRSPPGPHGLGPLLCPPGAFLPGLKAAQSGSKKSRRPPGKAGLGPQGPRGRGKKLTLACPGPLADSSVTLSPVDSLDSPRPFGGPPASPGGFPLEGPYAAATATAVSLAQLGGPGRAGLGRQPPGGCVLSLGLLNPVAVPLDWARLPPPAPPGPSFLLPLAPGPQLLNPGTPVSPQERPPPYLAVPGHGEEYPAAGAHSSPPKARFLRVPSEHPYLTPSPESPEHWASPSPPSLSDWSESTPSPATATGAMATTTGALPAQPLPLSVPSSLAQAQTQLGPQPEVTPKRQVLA

[20] = small-molecule microarray binders of probe aEGFR, primary screen, biochemical, biotinylated probe, 635/667 nm fluorescence (AID 1097); settings: higher = more signal;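 note: probe is a biotinylated anti-EGFR antibody binding compounds printed on slides; score combines fluorescence near 667 nm and signal to noise of each spot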

SMILES | composite z-score [1] | composite z-score [2] | composite z-score [3] | composite z-score [4] | composite z-score [5] | composite z-score [6] | composite z-score [7] | z-score [8] | composite z-score [9] | composite z-score [10] | composite z-score [11] | z-score [12] | z-score [13] | z-score [14] | composite z-score [15] | z-score [16] | composite z-score [17] | composite z-score [18] | composite z-score [19] | composite z-score [20]
COc1cc2c(cc1OC)CN(C(=O)[C@@H]1[C@H]3C(=O)O[C@H](c4ccccc4)[C@H](c4ccccc4)N3[C@H](c3ccc(O)cc3)[C@@]13C(=O)Nc1ccccc13)CC2 | 0.113 | 0.797 | -0.0614 | 0.257 | 0.171 | 1.03 | 1.16 | 0.421 (inactive) | 0.0729 | 0.0854 | 1.35 | 0.27 (inactive) | -0.0755 (inactive) | 0.637 (inactive) | 3.04 | 3.03 (inactive) | -0.115 | 0.497 | 0.347 | -0.115
COC(=O)C(CC#Cc1ccc2c(c1)[C@]1(C(=O)N2)[C@H](c2ccc(OCCO)cc2)N2[C@H](c3ccccc3)[C@H](c3ccccc3)OC(=O)[C@H]2[C@@H]1C(=O)N1CCc2cc(OC)c(OC)cc2C1)C(=O)OC | 0.931 | 0.802 | 0.119 | 1.05 | 1.42 | 1.07 | 1.25 | 2.24 (inactive) | 1.6 | 0.876 | 1.57 | 2.12 (inactive) | 1.74 (inactive) | 5.14 (inactive) | 3.34 | 0.49 (inactive) | 0.365 | -1.11 | 1.07 | 0.169
CCC(CC)C(O)C1C=CC2C(=O)NC(=O)C2N1Nc1ccc(Cl)cc1Cl (stereo not given) | 0.494 | 0.318 | 0.133 | 0.309 | 1.42 | 0.971 | 1.08 | -1.71 (inactive) | 0.812 | 0.0749 | 1.4 | 0.446 (inactive) | -5.81 (inactive) | 1.34 (inactive) | 3.13 | -1.57 (inactive) | -0.0306 | -0.284 | 1.01 | -0.0352
CN1C(=O)C2C=CC(C(O)C#Cc3ccccc3)N(N3CCCCC3)C2C1=O (stereo not given) | 0.819 | 1.34 | 0.454 | 0.762 | 1.44 | 1.19 | 1.19 | -0.995 (inactive) | 1.16 | -0.0655 | 0.436 | 0.54 (inactive) | -0.126 (inactive) | -0.296 (inactive) | 0.58 | 0.0497 (inactive) | 0.529 | -0.287 | 0.964 | 0.647
NC(=O)N1C(=O)C2C(C1=O)C1C=C(c3ccc(CO)cc3)C2C(c2cccs2)N1Cc1cccc(OC(F)(F)F)c1 (stereo not given) | 0.677 | 0.639 | -0.0085 | 0.326 | -0.596 | 1.3 | 0.106 | -0.723 (inactive) | 0.322 | -0.0645 | -0.139 | -1.7 (inactive) | -4.45 (inactive) | 3.82 (inactive) | 1.01 | -0.528 (inactive) | 0.181 | -0.312 | -0.146 | 0.0089
CC(C)C(O)C1C=CC2C(=O)NC(=O)C2N1Nc1ccc(Cl)cc1Cl (stereo not given) | 0.889 | 0.206 | -0.0675 | -0.0108 | 0.514 | 1.98 | 1.16 | -0.903 (inactive) | 0.464 | -0.0645 | 0.119 | 0.376 (inactive) | -0.843 (inactive) | 1.5 (inactive) | 3.18 | -0.805 (inactive) | 0.112 | -0.463 | 0.0316 | -0.122
O=C1C[C@@](C(=O)NC2CC2)(c2ccc([N+](=O)[O-])cc2)[C@@H](c2ccc(CO)cc2I)N1C1CCCCC1 | -0.407 | 0.722 | 0.0043 | 0.496 | 0.677 | 1.04 | 1.34 | -0.165 (inactive) | 0.419 | 0.075 | 1.53 | -0.457 (inactive) | -0.173 (inactive) | 1.45 (inactive) | 2.82 | 0.233 (inactive) | -0.05 | 1.25 | 1.07 | -0.0828
CC(C)[Si](C#Cc1ccc(Oc2ccccc2)cc1)(O[Si](C#Cc1ccc(Oc2ccccc2)cc1)(C(C)C)C(C)C)C(C)C | -0.496 | 0.253 | -0.133 | 0.967 | 0.766 | -0.0929 | 0.664 | -0.421 (inactive) | -0.0273 | -0.0994 | 0.578 | 1.8 (inactive) | 0.267 (inactive) | 4.06 (inactive) | 0.981 | 1.06 (inactive) | -0.192 | 0.267 | -0.0319 | 0.0746
CO[C@H]1O[C@H](CO)[C@@H](OC(=O)Nc2ccc(C(F)(F)F)cc2)[C@H](OC(=O)Nc2ccc3c(c2)OCO3)[C@@H]1OC(=O)Nc1ccc2c(c1)OCO2 | -0.139 | 1.62 | 0.0666 | 1.22 | 1.51 | 1.76 | 1.29 | 3.93 (inactive) | -0.0167 | 0.124 | 1.54 | 2.76 (inactive) | 0.942 (inactive) | 10 (active) | 3.11 | 2.24 (inactive) | -0.0021 | 0.476 | 1.08 | 0.0869

— PubChem BioAssay
